Compounds with a hit are over-represented: about 13% of the library has one in this group of screens.
Lamin A splicing: qHTS Assay for Modulators of Lamin A Splicing; HeLa LMNA splicing GFP/RFP minigene ratio, 48 h; Potency, µM (top dose mostly 46.1 µM), inactives show top-dose ratio change, negative = inhibition, most hits filed as inhibitors; 200,000 compounds, 0.01% hits; active = well fitted inhibition curve with a large enough effect in the signal ratio, with a control signal flat, not every such curve was filed as active; inconclusive = small, poorly fitted or top-dose-only effect, or effect the other way, or a change in a side signal; the % refers to the signal ratio; note: potency is the fitted concentration of half-maximal effect; % is set by controls: 0 for no effect and ±100 for the full control effect
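S3 HeLa stable clones carrying a lamin A-EGFP splicing minigene plus DsRed2 were seeded at 600 cells/well in Opti-MEM with 2% FBS, pin-dosed and incubated 48 h at 37°C. Acumen cytometry (488 nm) gave the GFP/RFP total-intensity ratio.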
Sfp inh: qHTS Assay for Inhibitors of Bacillus subtilis Sfp phosphopantetheinyl transferase (PPTase) | 4'-phosphopantetheinyl transferase ffp (Bacillus subtilis), Q9F4F7 | Biochemical Sfp PPTase activity, qHTS | Potency, µM, for inactives: largest response in the series, negative = inhibition, hits mostly inhibitors | 310,000 compounds, 3.5% hits;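 note: the enzyme is Sfp with the accession as filed and its product quenches rhodamine fluorescence; potency is the fitted concentration of half-maximal effect; 0% = enzyme reaction without inhibitor and -100% = no enzyme wells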
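Step 1, compound plus 15 nM Sfp-PPTase, 15 min, room temperature. Step 2, add rhodamine-CoA (5 uM) and BHQ-2-YbbR (12.5 uM). Step 3, read 525/598 nm fluorescence at 0 and 30 min.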
G9a inh: qHTS Assay for Inhibitors of Histone Lysine Methyltransferase G9a. Histone-lysine N-methyltransferase EHMT2 (Homo sapiens), Q96KQ7. G9a H3K9 monomethylation, AlphaScreen, 2 h. Potency, µM (series often up to 102 µM), for the others: at the highest dose activity, negative = inhibition, most hits filed as inhibitors. 350,000 compounds, 8.8% hits. AID 504332, 2011; note: potency is the fitted concentration of half-maximal effect; % is set by controls: 0 for no effect and ±100 for the full control effect; nearly all actives have a fitted effect of over 75% in size
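Using a bead-based AlphaScreen, monomethylated H3K9 product from 2 h room-temperature reactions (G9a 20 nM, peptide 500 nM, SAM 20 uM) was detected with 0.5 ug/mL rabbit anti-H3K9me1 antibody.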
miR-21 act: qHTS Assay for Modulators of miRNAs and/orActivators of miR-21. 340,000 tested, under 10 active. Potency, µM (top dose mostly 38.3 µM), for inactives: at the highest dose activity change, positive = activation, actives largely listed as activators. HeLa miR-21 FLuc reporter, luciferase, 48 h;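 note: % of control where 0% means no effect; miR-21 action dims this reporter so a rising signal means less miR-21 action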
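Using DMEM plus 10% FBS, HeLa miR-21-FLuc cells are incubated with test compounds (final up to about 40uM) for 48 hours; firefly luciferase signal is then imaged following reagent-mediated lysis.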
ALDH1A1 block: qHTS Assay for Inhibitors of Aldehyde Dehydrogenase 1 (ALDH1A1); 220,000 compounds, 7.3% hits; Potency, µM (highest dose often 75.3 µM), inactives show top-dose activity, negative = inhibition, usual class: inhibitors; Aldehyde dehydrogenase 1A1 (Homo sapiens), P00352; Purified ALDH1A1, NADH fluorescence, propionaldehyde substrate; active = well fitted inhibition curve with a large enough effect, not every such curve was filed as active; inconclusive = small, poorly fitted or top-dose-only effect, or another doubt; inactive = no such curve, though single readings can be large or run the other way;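 note: potency is the fitted concentration of half-maximal effect; plate controls were no enzyme wells and a reference inhibitor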
Target sequence (P00352 whole entry, looked up): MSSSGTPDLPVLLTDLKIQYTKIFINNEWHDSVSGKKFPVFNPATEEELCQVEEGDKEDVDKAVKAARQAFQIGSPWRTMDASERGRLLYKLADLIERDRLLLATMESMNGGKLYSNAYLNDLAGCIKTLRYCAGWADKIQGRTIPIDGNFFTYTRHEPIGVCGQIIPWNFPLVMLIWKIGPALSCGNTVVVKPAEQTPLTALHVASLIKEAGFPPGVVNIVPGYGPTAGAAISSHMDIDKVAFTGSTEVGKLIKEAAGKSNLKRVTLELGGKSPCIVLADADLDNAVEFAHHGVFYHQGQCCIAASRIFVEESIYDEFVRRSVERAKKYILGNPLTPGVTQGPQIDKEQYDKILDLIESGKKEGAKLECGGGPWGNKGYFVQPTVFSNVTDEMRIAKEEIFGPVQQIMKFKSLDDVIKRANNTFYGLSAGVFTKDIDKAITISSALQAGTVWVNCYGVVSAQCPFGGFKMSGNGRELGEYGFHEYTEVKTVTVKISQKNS
KDM4E inh: qHTS Assay for Inhibitors of Human Jumonji Domain Containing 2E (JMJD2E); Lysine-specific demethylase 4E (Homo sapiens), B2RXH2; JMJD2E catalytic domain, FDH-coupled NADH fluorescence (FDH is formaldehyde dehydrogenase); Potency, µM (top dose mostly 57.1 µM), without a hit: at the highest dose activity change, negative = inhibition, hits mostly inhibitors; 230,000 compounds, 1.6% hits; active = well fitted inhibition curve with a large enough effect, not every such curve was filed as active; inconclusive = small, poorly fitted or top-dose-only effect, or another doubt; inactive = no such curve, though single readings can be large or run the other way;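 note: potency is the fitted concentration of half-maximal effect; 0% = wells with enzyme and -100% = buffer wells without enzyme; nearly all actives have a fitted effect of over 50% in size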
Starred values were filed as active, the others as inactive; ? = inconclusive; . = no result shown; [ ] = another dose, or the depositor's remark. Unless noted, calls come from the whole dose curve; as a rule, active = well fitted curve in the direction sought with a large enough effect; inconclusive = small, poorly fitted or top-dose-only effect, or another doubt; inactive = no such curve, though single readings can be large; an effect the other way counts as inactive or inconclusive.

SMILES | Lamin A splicing | Sfp inh | G9a inh | miR-21 act | ALDH1A1 block | KDM4E inh
COC(=O)c1c(NC(=O)COC(=O)Cn2cnc3ccccc32)sc2c1CCCC2 | -13% | -15% | 6%[59 µM] | -14% | 14µM* | -3%
COC(=O)[C@@]1(Cc2ccc(F)cc2)[C@H]2c3cc(C(=O)N4CCCC4)n(CCc4ccc(OC)c(Br)c4)c3C[C@H]2CN1C(=O)c1ccccc1 | . | 13% | . | . | -8% | -2%
CCOC(=O)C1=C(c2ccccc2)Nc2ncnn2C1c1ccc(C(=O)O)cc1 (stereo unspecified) | . | 10% | . | -1% | 6% | -11%
CNS(=O)(=O)c1cc(-c2nnc(Nc3cc(C)ccc3C)c3ccccc23)ccc1C | . | . | ? | 11% | . | .
COc1cc(C2C(C(=O)c3ccc(C)o3)=C(O)C(=O)N2c2cc(C)on2)ccc1OCc1ccccc1 (stereo unspecified) | . | 8% | 45µM* | -1% | . | .
O=Cc1ccc(N2CCCC2)c(F)c1 | 9% | 4% | 21% | -8% | 1.6µM* | -20%
COc1ccc(C(=O)COC(=O)CN2C(=O)C3C4C=CC(C5CC45)C3C2=O)cc1 (stereo unspecified) | -8% | 8% | -9%[59 µM] | -2% | 13µM* | -11%
N#Cc1ccccc1Cn1c(=O)n(-c2ccc(CC(=O)NCc3ccco3)cc2)c(=O)c2sccc21 | 4% | -2% | -9%[59 µM] | -5% | 2% | 0%
COc1cccc(NC(=O)Cn2c(=O)n(Cc3ccco3)c(=O)c3cc(OC)c(OC)cc32)c1 | . | . | 6%[59 µM] | 2% | . | .
COC(=O)[C@@]1(Cc2ccc(OC)cc2)[C@H]2c3cc(C(=O)N4CCCC4)n(Cc4cc(F)c(F)c(F)c4)c3C[C@H]2CN1C(=O)c1ccccc1 | . | 14% | . | . | -3% | 1%
O=C(CN(Cc1ccc(Cl)cc1)C(=O)CNS(=O)(=O)c1ccc(F)cc1)NCC1CCCO1 (stereo unspecified) | . | 14% | 7% | -2% | . | .
Cc1c(C(=O)N2CCCCC2)c(S(=O)(=O)NCCc2ccc(Cl)cc2)c(C)n1C | . | 19% | -13%[59 µM] | 0% | . | .
COC(=O)n1c(=O)oc2ccccc21 | 3% | 10% | -18%[59 µM] | 1% | 13% | -4%
O=C(O)CCCN1C(=O)/C(=C/C=C/c2ccco2)SC1=S | . | -12% | -170%[12.7 µM] | 13% | . | 0%
COc1ccc(N2CCN(C(=O)CN=C3NS(=O)(=O)C(c4ccc(C)cc4)=C3C)CC2)cc1 | -5% | -15% | 40µM* | 12% | -1% | -11%
CCc1cc(=O)oc2cc3occ(C)c3cc12 | -6% | -1% | -2%[59 µM] | -2% | ? | -1%
COCC(C)NC(=O)c1ccc(N(C)C)cc1 (stereo unspecified) | -4% | 16% | 12%[59 µM] | -14% | 8.9µM* | -3%
O=[N+]([O-])c1cccc(N/N=C/c2ccc(N3CCOCC3)cc2)c1 | . | 0% | 40µM* | -54% | . | .
COc1ccc(C)cc1NC(=O)CSc1nnc(COc2ccccc2)n1Cc1ccco1 | ? | 79µM* | 4%[2.33 µM] | 3% | -12% | -2%
Cc1cccc(/C=N/n2c(C)nc3ccccc3c2=O)c1 | . | 7% | 5% | -30% | . | .
CCCNC(=O)c1ccc2c(c1)nc(C)n2-c1cccc(Cl)c1 | . | 7% | 13% | -15% | . | .
O=C(C1=C(O)/C(=C/c2ccc(O)cc2)CCC1)C(F)(F)F | ? | -22% | 10µM* | -27% | 0.079µM* | ?
COc1ccc(-c2nc3ccccc3c(=O)n2CCCn2ccnc2)cc1 | 0% | 12% | -7% | -11% | 14µM* | 7%

Screening results (PubChem BioAssay)
